Screening data as filed in PubChem.
A selection: hits, their analogues and other compounds. The true share with any hit is near 1.8%.
PAD4 inh: blocks human protein arginine deiminase 4; inhibition, % at 6.36 µM; actives 0.41% (n = 330,000); AID 485272; recombinant PAD4, RCA probe fluorescence polarization;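 active = percent inhibition above a cutoff equal to the mean of all tested compounds plus 3 SD, cut at about 15% in these data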
LYPLA2 counter: counter-screen for PME1 inhibitors: inhibitors of human LYPLA2. inhibition, % at 5.9 µM. O95372. actives 0.38% (n = 320,000). AID 2177. recombinant LYPLA2, FP-Rh probe fluorescence polarization;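 active = inhibition above the screen-wide mean plus 3 SD, limit set per campaign, cut at about 26% in these data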
Target sequence (O95372 whole entry, looked up): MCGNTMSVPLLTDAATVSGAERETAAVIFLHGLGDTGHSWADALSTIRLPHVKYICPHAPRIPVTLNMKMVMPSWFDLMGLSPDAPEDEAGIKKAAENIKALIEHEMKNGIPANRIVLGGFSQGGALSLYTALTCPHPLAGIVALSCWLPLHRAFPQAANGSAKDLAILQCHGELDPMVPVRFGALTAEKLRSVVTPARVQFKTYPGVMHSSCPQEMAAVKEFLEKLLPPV
GSTO1 counter: blocks human GSTO1 in RBBP9 counter-screen; P78417; recombinant GSTO1, activity-based probe fluorescence polarization; inhibition, % at 5.96 µM; actives 1.1% (n = 300,000); AID 1974;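 active = inhibition above the campaign mean inhibition plus 3 SD, cut at about 35% in these data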
LYPLA1 counter: LYPLA1 (human) inhibition in PME1 counter-screen; O75608; recombinant LYPLA1, FP-Rh probe fluorescence polarization; inhibition, % at 5.9 µM; actives 0.16% (n = 320,000); AID 2174;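 active = inhibition above the mean of all tested compounds plus 3 SD, set per campaign, cut at about 14% in these data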;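 also: inhibitors block serine hydrolase probe labeling of LYPLA1 so polarization falls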
Target sequence (O75608 whole entry, looked up): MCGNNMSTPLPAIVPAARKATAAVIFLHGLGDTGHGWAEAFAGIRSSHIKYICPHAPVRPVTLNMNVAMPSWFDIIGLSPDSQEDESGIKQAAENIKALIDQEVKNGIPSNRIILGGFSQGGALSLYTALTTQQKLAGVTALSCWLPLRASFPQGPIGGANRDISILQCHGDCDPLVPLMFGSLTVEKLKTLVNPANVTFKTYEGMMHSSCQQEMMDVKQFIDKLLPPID
Fam108B counter: blocks mouse Fam108B hydrolase in RBBP9 counter-screen; AID 1947; inhibition, % at 9.51 µM; recombinant Fam108B, FP-Rh probe fluorescence polarization; actives 0.33% (n = 300,000);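 active = inhibition above the screen mean inhibition plus 3 SD, computed separately per campaign, cut at about 18% in these data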;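 also: inhibitors lower polarization as less probe binds the enzyme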
PME-1 primary: blocks human protein phosphatase methylesterase 1; inhibition, % at 5.9 µM; recombinant PME-1, FP-Rh probe fluorescence polarization; actives 0.53% (n = 320,000); AID 2130;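 active = inhibition above the campaign mean of all compounds plus 3 SD, cut at about 26% in these data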;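 also: competitive labeling of PME-1 active site by serine hydrolase directed probe; inhibitors block probe labeling so polarization falls and inhibition rises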
GSTO1 confirm: GSTO1 (human) inhibition, confirmation. actives 54% (n = 2,400). inhibition, % at 5.96 µM. recombinant GSTO1, probe fluorescence polarization. shares compounds with GSTO1 counter;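 active = inhibition above the primary screen's cutoff, its mean inhibition plus 3 SD, cut at about 35% in these data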;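 also: loss of polarization as inhibitors block binding of rhodamine sulfonate ester activity probe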
Numbers stand for hits.

CC1=C(CC(=O)c2ccc(Cl)cc2)C(=O)c2ccccc2C1=O was read as PAD4 inh inactive, LYPLA2 counter inactive, GSTO1 counter 45, LYPLA1 counter inactive, Fam108B counter inactive, PME-1 primary inactive and GSTO1 confirm inactive.
CCOc1ccccc1NC(=O)CSc1ccc([N+](=O)[O-])cc1 was read as PAD4 inh inactive, LYPLA2 counter inactive, GSTO1 counter inactive, LYPLA1 counter inactive, Fam108B counter inactive and PME-1 primary inactive.
`O=C(NCC1CCCO1)NC1(C(F)(F)F)Oc2ccccc2O1` (centres undefined) gave PAD4 inh inactive, LYPLA2 counter inactive, GSTO1 counter 52, LYPLA1 counter inactive, Fam108B counter inactive, PME-1 primary inactive and GSTO1 confirm inactive.
For COc1ccc(NC(=O)c2onc(C)c2Cl)cc1OC the results were PAD4 inh inactive, LYPLA2 counter inactive, GSTO1 counter 39, LYPLA1 counter inactive, Fam108B counter inactive, PME-1 primary inactive and GSTO1 confirm inactive.
Screening N#CC(=C=[N-])c1nc2ccccc2nc1-[n+]1cccc(NC(=O)c2cccs2)c1 returned PAD4 inh inactive, LYPLA2 counter inactive, GSTO1 counter 54, LYPLA1 counter inactive, Fam108B counter inactive, PME-1 primary inactive and GSTO1 confirm inactive.
Nn1c(SCC(=O)NNC(=O)c2ccccc2)nnc1-c1ccccc1F was read as PAD4 inh inactive, LYPLA2 counter inactive, GSTO1 counter inactive, LYPLA1 counter inactive, Fam108B counter inactive and PME-1 primary inactive.
For O=C(O)c1cccc(-c2ccc(/C=N/NC(=O)c3cccnc3)o2)c1 the results were PAD4 inh inactive, LYPLA2 counter inactive, GSTO1 counter inactive, LYPLA1 counter inactive, Fam108B counter inactive and PME-1 primary inactive.
O=C(OC1CCc2ccccc2C1=O)c1ccccc1O (centres undefined) was read as PAD4 inh inactive, LYPLA2 counter inactive, GSTO1 counter 54, LYPLA1 counter inactive, Fam108B counter inactive, PME-1 primary inactive and GSTO1 confirm 48.
`CN(C)c1nc(Cl)nc(N(C#N)CCOc2ccccc2)n1` gave PAD4 inh inactive, LYPLA2 counter inactive, GSTO1 counter 44, LYPLA1 counter inactive, Fam108B counter inactive, PME-1 primary inactive and GSTO1 confirm 69.
`C/C(=N\NS(=O)(=O)c1ccc(C)c([N+](=O)[O-])c1)c1cc2ccccc2o1` gave PAD4 inh inactive, LYPLA2 counter inactive, GSTO1 counter inactive, LYPLA1 counter inactive, Fam108B counter inactive and PME-1 primary inactive.
CCOC(=O)C1=C(C)c2ccccc2OC1(CC)C(=O)OCC (centres undefined) was read as PAD4 inh inactive.
`O=Nc1ccc(O)c2ncccc12` gave PAD4 inh inactive, LYPLA2 counter inactive, GSTO1 counter 69, LYPLA1 counter inactive, Fam108B counter inactive, PME-1 primary inactive and GSTO1 confirm inactive.
For CCOc1ccc(NC(=O)CCC(=O)Nc2cc(OC)c(NC(=O)c3ccco3)cc2OC)cc1 the results were PAD4 inh inactive, LYPLA2 counter inactive, GSTO1 counter inactive, LYPLA1 counter inactive, Fam108B counter inactive and PME-1 primary inactive.
`Cc1ccc(NC2=CC(=O)C(=O)c3ccccc32)c(C)c1` gave PAD4 inh inactive, LYPLA2 counter inactive, LYPLA1 counter inactive and PME-1 primary inactive.
COC(=O)c1ccc(-c2ccc(C(c3c(C)[nH][nH]c3=O)c3c(C)[nH][nH]c3=O)o2)cc1 was read as PAD4 inh inactive, LYPLA2 counter inactive, GSTO1 counter 38, LYPLA1 counter inactive, Fam108B counter inactive, PME-1 primary inactive and GSTO1 confirm inactive.
Screening CC(C)(C)c1ccc(O)c(N)c1 returned PAD4 inh inactive, LYPLA2 counter inactive, GSTO1 counter 38, LYPLA1 counter inactive, Fam108B counter inactive, PME-1 primary inactive and GSTO1 confirm inactive.
Screening COc1ccccc1NS(=O)(=O)c1ccc(C(=O)Nc2ncccc2O)cc1 returned PAD4 inh inactive, LYPLA2 counter inactive, LYPLA1 counter inactive and PME-1 primary inactive.
`COc1ccc(NC(=S)N2CCCC2c2ccc(OC)c(OC)c2)cc1` (centres undefined) gave PAD4 inh inactive, LYPLA2 counter inactive, GSTO1 counter inactive, LYPLA1 counter inactive, Fam108B counter inactive and PME-1 primary inactive.
CC(=O)c1cccc(NC(=O)CSc2nc(N3CCOCC3)nc(N3CCOCC3)n2)c1 was read as PAD4 inh inactive, LYPLA2 counter inactive, GSTO1 counter inactive, LYPLA1 counter inactive, Fam108B counter inactive and PME-1 primary inactive.
`O=C(N/N=C/c1ccc(O)c(O)c1O)/C(=C/c1ccc([N+](=O)[O-])cc1)NC(=O)c1ccccc1` gave PAD4 inh inactive, LYPLA2 counter inactive, GSTO1 counter 54, LYPLA1 counter inactive, Fam108B counter inactive, PME-1 primary inactive and GSTO1 confirm inactive.
For COc1cc(NC(=O)CN(C)Cc2cccc(F)c2)c(C)cc1[N+](=O)[O-] the results were PAD4 inh inactive, LYPLA2 counter inactive, GSTO1 counter inactive, LYPLA1 counter inactive, Fam108B counter inactive and PME-1 primary inactive.
Screening O=C(N/N=C/c1cccc(F)c1)c1cc(-c2ccco2)nc2ccccc12 returned PAD4 inh inactive, LYPLA2 counter inactive, GSTO1 counter 41, LYPLA1 counter inactive, Fam108B counter inactive, PME-1 primary inactive and GSTO1 confirm inactive.
O=C(Nc1ccc(Nc2ccncc2)cc1)c1ccc([N+](=O)[O-])cc1 was read as PAD4 inh inactive, LYPLA2 counter inactive, GSTO1 counter inactive, LYPLA1 counter inactive, Fam108B counter inactive and PME-1 primary inactive.
Screening CN(C)c1ccc(C2Nc3cccc4cccc(c34)N2)cc1 returned PAD4 inh inactive, LYPLA2 counter inactive, GSTO1 counter inactive, LYPLA1 counter inactive, Fam108B counter inactive and PME-1 primary inactive.
For CCCCCc1nnc(NC(=O)c2ccc3nc[nH]c3c2)s1 the results were PAD4 inh inactive, LYPLA2 counter inactive, LYPLA1 counter inactive and PME-1 primary inactive.
Screening COCCOc1ccc(C(F)(F)F)cc1NC(=O)COC(=O)Cc1c[nH]c2ccccc12 returned PAD4 inh inactive, LYPLA2 counter inactive, LYPLA1 counter inactive and PME-1 primary inactive.
`CC(=O)NC1=C(N(C)C2CCS(=O)(=O)C2)C(=O)c2ccccc2C1=O` (centres undefined) gave PAD4 inh inactive, LYPLA2 counter inactive, GSTO1 counter 38, LYPLA1 counter inactive, Fam108B counter inactive, PME-1 primary inactive and GSTO1 confirm inactive.
